# Assay outcomes deposited in PubChem BioAssay by several laboratories.
# This is a sample that favours compounds with a hit; in the whole collection about 4.7% have one here.
# PABP FP inh: blocks human PABP binding to poly(A) RNA. AID 2014. P11940. actives 1% (n = 290,000). fluorescence polarization. inhibition, % at 35 µM;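 also: calls also rest on retests at 20 µM and on dose response follow-up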
# eIF4H inh: inhibitors of RNA binding by human eIF4H; AID 2012; Q15056; inhibition, % at 35 µM; actives 0.94% (n = 290,000); eIF4H fluorescence polarization binding assay;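 also: calls also rest on retests at 20 µM and on dose response follow-up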
# Efflux pump inh: inhibitors of Candida antifungal efflux pumps expressed in yeast; S. cerevisiae Candida pump triplex, Nile Red efflux; inhibition, % at 10 µM; actives 0.44% (n = 330,000); AID 485275;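 active = plate passing quality check with inhibition over a set limit, or well fluorescence over plate mean plus 4 SD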;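 also: Nile Red retained in pooled yeast measured as flow cytometry median fluorescence; 0% = buffer negative control and 100% = Enniatin B positive control; higher means more Nile Red kept so more efflux inhibition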
# PABP1 MLLE inh: inhibitors of microRNA-mediated deadenylation, human PABP1 MLLE binding. P11940. GST-MLLE / FITC-PAM2 fluorescence polarization. inhibition, % at 20 µM. actives 0.36% (n = 360,000); in the data active = inhibition above about 35%, passing the limit was not always enough;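 also: plate controls were DMSO wells with GST-MLLE for no effect and wells lacking GST-MLLE protein for full effect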
# ALR H2O2 inh: human ALR oxidase inhibition via reduced H2O2; purified ALR, DTT oxidation, H2O2 HRP-luminol luminescence; inhibition, % (no concentration beside the values); actives 3.8% (n = 290,000);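 active = mean replicate inhibition above about 79%, with every replicate also reaching it, limit read from the data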
# SUMO HTRF inh: SUMOylation inhibition | actives 0.36% (n = 290,000) | inhibition, % at 35 µM | HTRF SUMOylation assay, SAE1/SAE2 + UBC9, in vitro | AID 2006 | P63279; in the data active = inhibition above about 50%, passing the limit was not always enough
# Target sequence (P63279 whole entry, looked up): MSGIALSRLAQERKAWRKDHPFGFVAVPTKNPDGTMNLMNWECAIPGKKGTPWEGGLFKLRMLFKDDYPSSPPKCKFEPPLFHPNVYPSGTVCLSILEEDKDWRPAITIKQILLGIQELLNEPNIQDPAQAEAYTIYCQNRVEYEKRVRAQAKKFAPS
# * = called active by the depositor; ? = inconclusive; . = no result shown. Unless noted, no rule for the calls is given here.
SMILES,PABP FP inh,eIF4H inh,Efflux pump inh,PABP1 MLLE inh,ALR H2O2 inh,SUMO HTRF inh
O=c1[nH]ncc(N/N=C\c2ccc(O)cc2O)c1Cl,-2,3,0,-9,96*,10
COc1ccc(C(=O)NC(=S)NNC(=O)c2ccc(O)cc2)cc1[N+](=O)[O-],-1,8,0,13,97*,7
O=C(CSc1nnc(-c2ccco2)c(-c2ccco2)n1)c1ccccc1,101*,110*,0,22,99*,87
O=C(NOC(=O)c1c(F)cccc1Cl)c1ccc(Cl)c(Cl)c1,2,-7,0,9,19,-1
COc1cc(NC(=O)CSCc2ccc(Cl)cc2Cl)c(C(=O)O)cc1OC,5,0,0,9,73,4
COc1ccc(Cl)cc1C(=O)Nc1cccc(-c2ccc3nncn3n2)c1,-11,-34,0,-186,-6,51*
C/C(=N\NC(=S)Nc1c(C)cccc1C)c1ccc(O)cc1,-12,2,0,30,87*,25
Cc1ccc(S(=O)(=O)N[C@H](C(=O)Oc2ccc3c(C(F)(F)F)cc(=O)oc3c2)c2ccccc2)cc1,22,17,0,36*,0,?
Cc1ccc(NC(=O)c2ccc(Cl)c(N3C(=O)C=CC3=O)c2)cc1,3,-4,0,9,.,0
CNc1ncc(C(=O)C(C)(C)C)s1,-4,-7,0,5,0,15
CCOC(=O)COc1nc(-c2ccco2)cc(-c2ccco2)c1C#N,58*,89*,0,-30,43,78
c1ccc2c(c1)Nc1ccncc1S2,10,-1,0,-10,96*,-8
CCCCNC(=O)C1(C)CCCCN1C(=O)c1ccc2sccc2c1 (stereo not given),.,.,.,-12,.,.
COc1ccc(/C=C/C(=O)NCC(=O)N2CCC(N(C)CCN3CCOCC3)CC2)cc1OC,-1,5,0,-4,-8,1
COc1cc(C(=O)Nc2ccncc2)c([N+](=O)[O-])cc1OC,-4,0,0,11,-8,-4
O=c1[nH]c(-c2ccccc2)ncc1Oc1ccccc1,.,.,0,4,-6,.
CCOCC(=O)Nc1ccccc1C(=O)O,9,0,0,-7,-6,12
CC(=O)Nc1ccc(C(=O)N2CCCCC2c2cc(C(=O)Nc3cccc(C#N)c3)no2)cc1 (stereo not given),.,.,.,-13,.,.
COc1cc(CNn2c(C)n[nH]c2=S)cc(Cl)c1OCC(=O)NC(C)(C)C,2,14,0,-4,50,-9
COc1cc(/C=C2\SC(=O)N(CC(=O)Nc3ccc(C)cc3)C2=O)cc(Cl)c1OCC(=O)O,21,89*,0,-5,6,49
COCCCn1c(SCC(=O)NCc2ccco2)nc2sc3c(c2c1=O)CCC3,-2,6,0,-7,94*,-6
CC(=O)c1c(COC(=O)c2ccc(C)cc2)nc2ccccc2[n+]1[O-],6,3,0,-10,1,15
COc1cccc(CNc2ccc(F)c(Cl)c2)c1OC,4,2,0,7,?,7
CN(C)/C=C1\N=C(c2ccccc2)OC1=O,1,-1,0,-9,2,8
Cc1cc2cc(CNC(=O)c3ccco3)ccc2n1C,33*,53*,0,37,-10,-1
SMILES,PABP FP inh,eIF4H inh,Efflux pump inh,PABP1 MLLE inh,ALR H2O2 inh,SUMO HTRF inh
O=C(CSc1nnc2c3c4c(sc3ncn12)CCCC4)NCc1ccco1,0,-2,0,3,21,-1
OCCc1ccc(O)c(-n2nc3ccccc3n2)c1,-4,-4,0,3,-4,7
N=C1S/C(=C\c2ccco2)C(=O)N1c1ccc2c(c1)OCO2,40*,91,0,-11,-14,.
CC(=O)Nc1ccc(NC(=O)C(C)OC(=O)c2ccc3c(c2)OCCO3)cc1 (stereo not given),0,-6,0,-9,.,-3
C(=N\Nc1ccccn1)/c1c[nH]c2ccccc12,2,-1,0,-1,99*,8
O=C(NNc1cc(N2CCOCC2)nc(N2CCOCC2)n1)c1ccc(Cl)cc1Cl,0,-1,0,11,-3,86*
COCCN(C(=O)COC(=O)C1CCCCC1)c1c(N)n(Cc2ccccc2)c(=O)[nH]c1=O,.,.,.,1,.,.
O=C(CSCc1ccc(Cl)cc1)Nc1ccc(Br)cc1C(=O)O,6,-1,0,4,96*,8
CC(C)(C)NC(=O)/C(=C/c1ccco1)c1ccccc1,6,4,0,-14,90*,20
